Source: PubChem BioAssay (National Center for Advancing Translational Sciences (NCATS))
PINK1 modulator = changes PINK1 expression; PINK1 immunofluorescence, high-content cytometry, 24 h; Potency, µM (top dose mostly 76.6 µM), for the others: at the top dose activation (PINK1 increase), usual class: activators; 410,000 compounds, 0.2% hits; AID 624263; active = well fitted activation curve with a large enough effect; inconclusive = small, poorly fitted or top-dose-only effect; cell line not stated here; note: % of control where 0% means no effect; nearly all actives have a fitted effect of over 65% in size
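Stable cell line, 250 cells/well, 12 h attachment; compounds pinned at 5 concentrations, 24 h; CCCP control. Fixed with nuclear dye, primary antibodies 12 h at 10 degrees C, secondary plus cell stain; laser-scanning cytometer read.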
SW480 rerep = induces DNA re-replication in SW480 colon adenocarcinoma cells; 340,000 compounds, 1.8% hits; AID 624297; SW480 DNA re-replication, Hoechst DNA content imaging, 48 h; Potency, µM (doses to about 46.1 µM), for inactives: top-dose re-replication activation, usual class: activators; note: % of control where 0% means no effect; nearly all actives have a fitted effect of over 55% in size
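Readout is total intensity of Hoechst-stained nuclei, excited at 405 nm and collected at 500-530 nm. Compound treatment lasted 48 hr at 37 C in 5% CO2 before staining.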
KB-3-1 tox = kills parental KB-3-1 adenocarcinoma cells. AID 1347075. 400,000 compounds, 1.4% hits. KB-3-1 viability, CellTiter-Glo ATP luminescence, 72 h. Potency, µM (highest dose often 46.1 µM), actives largely listed as cytotoxic; note: % is set by controls: 0 for no effect and ±100 for the full control effect; nearly all actives have a fitted effect of over 60% in size
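Using CellTiter-Glo luminescence, growth of non-resistant KB-3-1 adenocarcinoma cells is assessed 72 h after pin-tool compound addition at 37 °C. Normalized responses across the concentration series yield fitted curves.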
KB-V1 MDR tox = kills drug-selected multidrug resistant KB-V1 cells | AID 1347076 | 400,000 compounds, 3.4% hits | KB-V1 MDR cells viability, CellTiter-Glo, 72 h | Potency, µM (titrated, usually from 46.1 µM), usual class: cytotoxic; note: % is set by controls: 0 for no effect and ±100 for the full control effect; nearly all actives have a fitted effect of over 60% in size
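Cytotoxicity toward P-gp-expressing KB-V1 cells was determined as loss of CellTiter-Glo luminescence after 72 h at 37 degrees C. Compounds were tested in quantitative HTS format across a concentration range, with curves fitted to normalized data.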
MCF10A rereplic = inducers of DNA re-replication in MCF 10A breast cells. MCF 10A DNA re-replication, Hoechst nuclear intensity, 48 h. Potency, µM (titrated, usually from 46.1 µM), for inactives: at the highest dose activity, positive = re-replication, actives largely listed as activators. 350,000 compounds, 2.9% hits; note: % of control where 0% means no effect; nearly all actives have a fitted effect of over 50% in size
Starred values were filed as active, the others as inactive; i = inactive; ? = inconclusive; · = not tested or not shown; ! = not active in a repeat; [ ] = another dose, or the depositor's remark. Hits are enriched below; roughly 6.7% of the tested compounds scored in any of these assays. Unless noted, calls come from the whole dose curve; as a rule, active = well fitted curve in the direction sought with a large enough effect; inconclusive = small, poorly fitted or top-dose-only effect, or another doubt; inactive = no such curve, though single readings can be large; an effect the other way counts as inactive or inconclusive. Potency is the fitted concentration of half-maximal effect.

SMILES | PINK1 modulator | SW480 rerep | KB-3-1 tox | KB-V1 MDR tox | MCF10A rereplic
CCCCN1CC(=O)N2[C@H]3c4ccccc4OC[C@@H]3[C@H](C(=O)OCC)[C@]2(C)C1=O | -1% | -19% | i | i | ?
CCOc1ccc(C(=O)COC(=O)Cn2cnc3c2c(=O)n(C)c(=O)n3C)cc1 | 0% | 3% | i | ? | -3%
O=C(OCc1nc(-c2ccccc2Cl)no1)c1ccco1 | 3% | -4% | i | i | 3%
COc1ccc(S(=O)(=O)N2CCOCC2)cc1NC(=O)c1ccc(Cl)cc1 | 5% | 0.23µM* | i | i | -39%
O=C(CCS(=O)(=O)c1ccccc1)Nc1nnc(C(F)(F)F)s1 | 0% | 13µM* | ? | ? | 23µM*
O=c1[nH]c(-c2cccnc2)nc2sc(-c3ccccc3)cc12 | 8% | 3.7µM* | ? | 2.9µM* | 1.3µM*
Cc1cc(C)n(-c2nc(Nc3ccccc3C(F)(F)F)nc(-n3nc(C)cc3C)n2)n1 | ? | ? | i | 0.92µM* | ?
CC(C)CCn1c(SC(C)C#N)nc2ccccc2c1=O (configuration not stated) | 3% | · | i | i | ·
O=C(Nc1ccccc1F)c1nc(SCc2ccc(F)cc2)ncc1Cl | 1% | · | · | · | ·
Cn1c(CS(=O)Cc2c(Cl)cccc2Cl)nnc1SCc1ccc(Cl)cc1 (configuration not stated) | -5%[38.3 µM] | -3% | i | 5.2µM* | 19%
CCCCn1c(SCC(=O)Nc2cccc(OC)c2)nc2ccc(N3CCOCC3)cc2c1=O | · | -3% | i | ? | 16%
C/C(=N\NC(=O)c1ccccc1-n1cccc1)c1ccccn1 | 1% | · | 10µM* | i | ·
O=C(NC(c1ccccc1)c1ccccc1)c1ccc(Br)o1 | 5% | ? | i | i | 13%
CCCc1sc(N2CCCC(C(N)=O)C2)nc1-c1ccccc1 (configuration not stated) | 0% | -2% | i | i | 4%
CCCCCCCCNc1ccccc1S(=O)(=O)NCc1ccccc1 | ? | -6% | i | i | 5.2µM*
CC(=O)c1ccc2c(c1)C1C=CCC1C(c1cc3c(cc1Br)OCO3)N2 (configuration not stated) | 7% | 12µM* | 5.8µM* | 6.5µM* | 4.1µM*
Cc1ccc(NC(=O)Cn2c(/C=C/c3ccccc3)nc3ccccc32)cc1C | 17%[38.3 µM] | ? | i | ? | 16µM*
Nc1ccc(C#Cc2c(-c3ccsc3)oc3ccc(N4CCOCC4)cc23)cc1 | -1% | 3% | i | i | 13µM*
CCCCCCCCNC(=O)/C(C#N)=C/c1ccc(SC)cc1 | 9% | 2.1µM* | i | 21µM* | -14%
CC(C)NC(=O)N1[C@H](c2cccs2)[C@@H](C)C(=O)[C@@H](C)[C@@H]1c1cccs1 | 0% | · | i | i | ·
CC1CCN(C(=O)CN(C)S(=O)(=O)c2cccc3nsnc23)CC1 | -3% | -3% | i | 23µM* | 1%
O=S(=O)(Nc1ccc2c(c1)nc1n2CCN(Cc2ccccc2)C1)c1ccc(F)cc1 | 2% | 4% | ? | i | 5%
Cc1ccc(S(=O)(=O)Nc2ccccc2C(=O)N2CCOCC2)cc1 | 2% | -3% | ? | i | 2%
CCOC(=O)C1=C(O)c2ccccc2C(=O)/C1=C\c1ccc(C)cc1 | 10% | ? | ? | ? | 21µM*
CCN(CC)S(=O)(=O)c1cc(NC(=O)C(C)N2CCc3ccccc32)ccc1C (configuration not stated) | 0% | ? | ? | ? | ?
SMILES | PINK1 modulator | SW480 rerep | KB-3-1 tox | KB-V1 MDR tox | MCF10A rereplic
COc1ccc([C@H]2CC(=O)C=C(c3ccc(Cl)cc3C)C2)cc1 | 3% | ? | ? | ? | 18µM*
CC1(C)CC(=O)C(N=Nc2ccc(-c3ccccc3)cc2)=C(O)C1 | ? | -61% | i | i | 0.73µM*
CCN(CC)CCNC(=O)/C(=C/c1cn(CC)c2ccccc12)NC(=O)c1cc(OC)c(OC)c(OC)c1 | 0% | -21% | i | i | 0.65µM*
CCC(C)(C)c1ccc(OCCCC[n+]2cccc(C)c2)c(C(C)(C)CC)c1 | 6% | ? | 3.3µM* | i | ?
CCOc1ccccc1N(C(=O)c1snc(C(N)=O)c1N)C(C(=O)NC1CCCC1)c1ccco1 (configuration not stated) | 2% | 2% | i | 10µM* | 15%
N#CC1=C(N)C2=CCCC[C@H]2[C@H](c2ccc(Br)cc2)C1(C#N)C#N | 6% | ? | i | i | 16µM*
CCn1nc(NC(=O)c2ccco2)c2cc3cc(C)ccc3nc21 | 1% | 18µM* | i | ? | ?
O=C(c1ccccc1)N1N=C(c2ccc(F)cc2)CC1c1ccc(F)cc1 (configuration not stated) | 1% | 6% | i | i | 12%
O=C(Cn1nc(-c2ccccc2)c2cnc3ccc(F)cc3c21)NC1CCCC1 | 1% | · | i | i | ·
COc1ccccc1N1CCN(c2nc(CNC(=O)C3CC34CCCC4)nc3ccccc23)CC1 (configuration not stated) | 0% | · | · | · | ·
CCOC(=O)c1c(C)c(C(=O)N(C)C2CCCCC2)c(C)n1C | 0%[38.3 µM] | -4% | i | 15µM* | -1%
CC(C)=CCc1c2c(c3occ(-c4ccc(O)cc4)c(=O)c3c1O)C=CC(C)(C)O2 | -1% | 1% | ? | ? | ?
O=C(Nc1ccccc1)N1CC2(CCN(S(=O)(=O)c3ccccc3)CC2)C1 | 0% | · | · | · | ·
CN(C)C(=O)c1cccc(-c2cnc3cccnn23)c1 | 1% | · | i | i | ·
Cc1ccsc1/C=N/NC(=O)c1ccncc1 | 1% | -9% | i | i | -7%
Clc1cc(Br)ccc1OCCn1ccnc1 | -4% | -8% | i | ? | -2%
CCOC(=O)c1cnc(-n2cc(C)cn2)nc1Nc1ccccc1OC | 54%[38.3 µM] | 10% | ? | 1.8µM* | 18%
